The results in this text go back to PubChem BioAssay (EPA / NIEHS).

Molecules are shown by their SMILES. Active and inactive are the calls of the source. Rule for the calls: active = hit-call score of the fitted dose curve at least 0.9, where 1 is the maximum; inactive = score below 0.9.

This assay can be described thus: APR_HepG2_NuclearSize_1hr: Apredica 1-hour HepG2 Assay for Nuclear Size (AID 2282670). Particulars: high-content imaging, actives raise or lower the signal. The protocol: APR_HepG2_1hr is a cell-based, multiplexed-readout assay that uses HepG2, a human liver cell line, with measurements taken at 1 hour after chemical dosing in a 384-well plate.APR_HepG2_NuclearSize_1hr is one of 10 assay component(s) measured or calculated from the APR_HepG2_1hr assay. It is designed to make measurements of cell phenotype, a form of morphology reporter, as detected with fluorescence intensity signals by HCS Fluorescent Imaging technology.Data from the assay component APR_HepG2_NuclearSize_1hr was analyzed into 1 assay endpoint. This assay endpoint, APR_HepG2_NuclearSize_1hr, was analyzed with bidirectional fitting relative to DMSO as the negative control and baseline of activity. Using a type of morphology reporter, measures of all nuclear dna for gain or loss-of-signal activity can be used to understand the signaling at the nuclear-level. Furthermore, this assay endpoint can be referred to as a primary readout, because this assay has produced multiple assay endpoints where this one serves a signaling function. To generalize the intended target to other relatable targets, this assay endpoint is annotated to the cell morphology intended target family, where the subfamily is organelle conformation.
Cells were treated with dimethyl sulfoxide (DMSO) as a solvent control at a final concentration of 0.5% v/v or with compounds in DMSO with a resulting final DMSO concentration of 0.5% v/v. Compound treatment was done at concentrations of 0.39, 0.78, 1.56, 3.12, 6.24, 12.5, 25, 50, 100, and 200 uM in duplicate on each plate. Cells were treated with compounds for 1, 24, or 72 hr. Carbonyl […] m-chloro-phenylhydrazone (CCCP) and taxol were used as positive controls for mitochondrial function and cytoskeletal stability, respectively; DMSO served as the negative control for this experiment. Cells were fixed by the direct addition of 50 uL formaldehyde in Hank's Balanced Salt Solution (HBSS) to a final concentration of 3.7%. After incubation in the fixation medium for 30 min at room temperature (293-298 K), cells were rinsed twice with HBSS and treated with cell permeabilization buffer (16 uL of 0.5% Triton X-100) for 10 min at room temperature (293-298 K) before labeling. For mitochondrial membrane potential and mitochondrial measurements, pre-fixed cells were incubated with 50 uL of MitoTracker Red CMXRos (Invitrogen) at a concentration of 250 nM for 30 min before fixation. In the remaining cases, post-fixed cells were labeled by incubation with a multiplexed mixture of primary antibodies in HBSS for 60 min at room temperature (293-298 K) to detect immunoreactivity of c-Jun (1:500), phospho-histone H3 (1:100), phospho-histone H2A.x (1:200), p53 (1:400), alpha-tubulin (1:200) and Hoechst 33342 (2 ug/mL). Cells were labeled for multiplexed imaging on two separate plates: a) Hoechst 33342, MitoTracker Red, phospho-histone H3, and alpha-tubulin, and b) Hoechst 33342, phospho-histone H2A.x, and c-Jun. A final rinse with HBSS (50 uL) was performed before analysis. The primary and secondary antibodies for the proteins were phospho-histone H3 (rabbit anti-phospho-histone H3 and FITC-donkey anti-rabbit IgG), phospho-histone H2A.x (mouse anti-phospho-histone H2A.x and FITC-donkey anti-mouse IgG), c-Jun (rabbit anti-phospho-c-Jun and Cy3-donkey anti-rabbit IgG), p53 (sheep anti-p53 and Cy5-donkey anti-sheep IgG), alpha-tubulin (mouse anti-alpha-tubulin and Cy5-donkey anti-mouse IgG). These antibodies are available as the CellCiphr HepG2 assay kit (Millipore).Digital images of each well were captured using a Cellomics ArrayScan VTI (Thermo Scientific Cellomics) (0.8 NA objective, 0.63x optical coupler, and XF-93 filter set) at 20x magnification. The images were acquired using the autofocus feature of the ArrayScan instrument, which entails the following steps. First, the camera focuses on channel 1 (Hoechst 33342), where nuclei are identified. Second, a Z offset of 1 um is used for capturing mitochondria (MitoTracker Red). […]
Consider `CCNc1nc(Cl)nc(NCC)n1`, for which the outcome was inactive.

Take `C#CCOS(=O)OC1CCCCC1Oc1ccc(C(C)(C)C)cc1` (stereo not given): the outcome was inactive.

Take `Cc1ccc(-c2c(Cl)nc(C#N)n2S(=O)(=O)N(C)C)cc1`: the outcome was inactive.

For the molecule `Fc1ccc(Oc2ccnc3cc(Cl)cc(Cl)c23)cc1`, the result was inactive.

As for `COc1ccc(C(c2ccc(OC)cc2)C(Cl)(Cl)Cl)cc1`, the result was inactive.

`COC(=O)c1ccccc1C(=O)OC`: the molecule was classed as inactive.

As to `CCNc1nc(Cl)nc(NC(C)C)n1`, the result was inactive.

Turning to `Oc1ccccc1-c1ccccc1`, the call was inactive.

`CO/C=C(/C(=O)OC)c1ccccc1Oc1cc(Oc2ccccc2C#N)ncn1`: the outcome was inactive.

With `CCOC(=O)CC(SP(=S)(OC)OC)C(=O)OCC` (stereo not given), the molecule was classed as inactive.

Regarding `CCc1nn(C)c(C(=O)NCc2ccc(C(C)(C)C)cc2)c1Cl`, the molecule was classed as inactive.

`COP(N)(=O)SC` (stereo not given): the molecule was called inactive.

As to `COC(=O)N(OC)c1ccccc1COc1ccn(-c2ccc(Cl)cc2)n1`, the molecule was called inactive.

Turning to `OC(c1ccc(Cl)cc1)(c1cncnc1)c1ccccc1Cl` (stereo not given), the call was inactive.

Regarding `COC(=O)C=C(C)OP(=O)(OC)OC`, the molecule was classed as inactive.

As to `COP(=S)(OC)Oc1nc(Cl)c(Cl)cc1Cl`, the molecule was called inactive.

For the molecule `CCOc1cc(Oc2ccc(C(F)(F)F)cc2Cl)ccc1[N+](=O)[O-]`, the result was inactive.

In the case of `COc1nc(NC(C)C)nc(NC(C)C)n1`, the molecule was classed as inactive.

For `CC(Oc1ccc(Cl)cc1Cl)C(=O)O` (stereo not given), the outcome was inactive.

In the case of `CCOC(=O)C(Cl)Cc1cc(-n2nc(C)n(C(F)F)c2=O)c(F)cc1Cl` (stereo not given), the call was inactive.

Consider `CCCC1COC(Cn2cncn2)(c2ccc(Cl)cc2Cl)O1` (stereo not given), for which the result was inactive.

For the molecule `CN(C)C(=S)SSC(=S)N(C)C`, the outcome was inactive.

In the case of `CC(C)(C)c1ccc(CSc2cnn(C(C)(C)C)c(=O)c2Cl)cc1`, the result was inactive.

On to `C=CCC1=C(C)[C@@H](OC(=O)[C@@H]2[C@@H](C=C(C)C)C2(C)C)CC1=O`, for which the result was inactive.

As for `CC1COC(Cn2cncn2)(c2ccc(Oc3ccc(Cl)cc3)cc2Cl)O1` (stereo not given), the result was inactive.

Regarding `CCCCOC(=O)c1ccccc1C(=O)OCCCC`, the result was inactive.

Regarding `CNC(=O)ON=CC(C)(C)SC`, the molecule was called inactive.

As for `CCCCNC(=O)n1c(NC(=O)OC)nc2ccccc21`, the outcome was inactive.

With `CCCCC(CC)COC(=O)c1ccccc1C(=O)OCC(CC)CCCC` (stereo not given), the outcome was inactive.

On to `CC1=C(C(=O)Nc2ccccc2)SCCO1`, for which the call was inactive.

Consider `CCCCNC(=O)OCC#CI`, for which the molecule was classed as inactive.

Regarding `O=C(O)COc1nc(Cl)c(Cl)cc1Cl`, the outcome was inactive.

As to `O=C(Nc1ccccc1)Nc1ccnc(Cl)c1`, the call was inactive.

Consider `N#Cc1nn(-c2c(Cl)cc(C(F)(F)F)cc2Cl)c(N)c1S(=O)C(F)(F)F` (stereo not given), for which the molecule was called inactive.

Turning to `Cc1cc(Cl)ccc1OCC(=O)O`, the result was inactive.

For the molecule `COC(=O)C(C)Oc1ccc(Oc2ccc(Cl)cc2Cl)cc1` (stereo not given), the molecule was classed as inactive.

As for `COc1nc(C)nc(NC(=O)NS(=O)(=O)c2ccccc2Cl)n1`, the molecule was called inactive.

For the molecule `O=C(O)c1nc(Cl)ccc1Cl`, the molecule was called inactive.

For the molecule `N#CC(CCc1ccc(Cl)cc1)(Cn1cncn1)c1ccccc1` (stereo not given), the outcome was inactive.

As to `CCOP(=S)(OCC)SCn1c(=O)oc2cc(Cl)ccc21`, the molecule was classed as inactive.
